In the supplement of paper PMC5641865, “A screen for kinase inhibitors identifies antimicrobial imidazopyridine aminofurazans as specific inhibitors of the Listeria monocytogenes PASTA kinase PrkA” (The Journal of Biological Chemistry, 2017) one finds growth inhibition data, which are given here for 24 molecules.

± gives the standard deviation of the averaged measurements.
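Further: End-point A600 read in BHI broth at 37 °C with 2% DMSO, inhibition computed as (1 − OD with compound plus ceftriaxone ÷ OD with ceftriaxone only) × 100.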

The subject of the experiment is Listeria monocytogenes 10403S. Nature of the experiment: growth inhibition relative to ceftriaxone-alone control; higher = stronger potentiation of ceftriaxone growth inhibition. The settings on record: 10 µM; ceftriaxone 1 ug/ml; 12 h.
Turning to `NC(=O)Nc1cc(-c2cccc(F)c2)sc1C(=O)N[C@H]1CCCNC1`, the growth inhibition worked out at 16.7 ± 12%. For `ON=C1CCc2cc(-c3nc(C4CCNCC4)[nH]c3-c3ccncc3)ccc21`, the growth inhibition amounted to 7.4 ± 4.8%. The value for `COc1cc(C)c(NC(=O)CN(C)C)cc1Nc1nc(Nc2cccc(F)c2C(N)=O)c2cc[nH]c2n1` was -5.99 ± 8.5%. On to `CN(C)c1cc2c(Nc3ccc4c(cnn4Cc4ccccc4)c3)ncnc2cn1`, for which the growth inhibition was -7.88 ± 0.099%. For the molecule `NC(=O)c1ccc(N(C(N)=O)c2c(F)cccc2F)nc1-c1ccc(F)cc1F`, the growth inhibition worked out at 3.69 ± 12%.

Turning to `CN(C)c1cc2c(Nc3ccc4nc(Cc5ccccc5)[nH]c4c3)ncnc2cn1`, the growth inhibition is -14.1 ± 8.1%.

As for `Cc1ccc(Nc2ccnc(Nc3cccc(C(N)=O)c3)n2)cc1O`, the growth inhibition is -4.84 ± 3.2%. As to `NCc1ccc(-c2nc(-c3ccc(Cl)c(O)c3)c(-c3ccncc3)[nH]2)cc1`, the growth inhibition was -9.88 ± 15%.

On to `Nc1ccc(-c2ccc3ncc4ccc(=O)n(-c5cccc(C(F)(F)F)c5)c4c3c2)cn1` [Torin 2], for which the growth inhibition is -20 ± 12%.

Regarding `CC1=C(C(=O)Nc2ccc3[nH]ncc3c2)C(c2ccc(F)cc2)NC(=O)N1` (centres undefined), the growth inhibition was 2.29 ± 1.7%. As for `Nc1ncnc2c1c(-c1cccc(OCc3ccccc3)c1)cn2C1CC(CN2CCCC2)C1` (centres undefined), the figure is 61.4 ± 52%; as for `Fc1ccc(-c2nn3ccccc3c2-c2ccncc2)cc1`, 20.7 ± 8.6%; as for `O=C(O[C@H]1CN[C@H](C#Cc2cc3ncnc(Nc4ccc(OCc5cccc(F)c5)c(Cl)c4)c3s2)C1)N1CCOCC1`, 14.3 ± 11%. `Clc1ccc(C2(c3ccc(-c4cn[nH]c4)cc3)CCNCC2)cc1`: the growth inhibition was found to be 100 ± 1.4%. Consider `Cc1ccc(C(=O)NC2CCC2)cc1-c1ccc(C(=O)NCC2CC2)cc1`, for which the growth inhibition was -1.49 ± 1.4%. As to `COc1cc2ncn(-c3cc(OCc4cccs4)c(C(N)=O)s3)c2cc1OC`, the growth inhibition was -10.4 ± 16%.

As to `O=C1Nc2ccccc2C1=C1CCc2cc(O)ccc21`, the growth inhibition was 7.57 ± 3.2%. In the case of `Cc1cc(O)cc(C)c1/C=C/c1cncc(C(=O)N(C)C)c1`, the growth inhibition is -3.75 ± 3.3%. On to `Oc1c2ccccc2c2c3c(cccc13)N=N2`, for which the growth inhibition came to 10.4 ± 10%. For `CS(=O)(=O)CCNCc1nc(-c2ccc3ncnc(Nc4ccc(F)c(Cl)c4)c3c2)cs1`, the growth inhibition was 1.67 ± 6.4%. The value for `CCn1c(-c2nonc2N)nc2ccc(F)cc21` was -0.804 ± 2.6%; that for `Cc1ccc(NC(=O)c2ccc(CN3CCN(C)CC3)cc2)cc1Nc1nccc(-c2cccnc2)n1` [Imatinib (Gleevec)] was 16.3 ± 4.7%. With `FC(F)(F)c1cccc(Nc2nccc(-c3cnn4nc(-c5ccccc5)ccc34)n2)c1`, the growth inhibition was -7.85 ± 2.6%.

For `O=C1Nc2ccccc2/C1=C/Nc1ccc(-n2cncn2)cc1`, the growth inhibition is 0.116 ± 3.5%.
